For four compounds, outcome and AC50 results are on record in PubChem BioAssay (EPA / NIEHS).

Active and inactive are the calls of the source. The calls were made as follows: active = hit-call score of the fitted dose curve at least 0.9, where 1 is the maximum; inactive = score below 0.9.

Common to all, as to conditions: mRNA level, 48 h; actives raise or lower the signal
Read-out in assay [1]: Interleukin 6 Receptor (IL6R), IL6R (gene 3570)
The assay is described as follows: LTEA_HepaRG_IL6R: Life Technologies and Expression Analysis (LTEA) Assay for Interleukin 6 Receptor (IL6R) using HepaRG (AID 2283510). The method, boiled down: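 Concentration-response in human liver HepaRG cells: eight concentrations from 100 uM downward by half-logs, 48 h exposure, 0.5% DMSO vehicle. IL6R mRNA change measured by qRT-PCR and fitted in both directions relative to vehicle.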

Read-out in assay [2]: Potassium channel subfamily K member 1 (KCNK1), KCNK1 (gene 3775)
The assay is described as follows: LTEA_HepaRG_KCNK1: Life Technologies and Expression Analysis (LTEA) Assay for Potassium channel subfamily K member 1 (KCNK1) using HepaRG (AID 2283511). The method, boiled down:
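Differentiated human HepaRG cells in serum-free induction medium were exposed in duplicate for 48 h to 8 half-log concentrations up to 100 uM in 0.5% DMSO. KCNK1 mRNA was measured by TaqMan qRT-PCR, normalized to ACTB, GAPDH and POLR2A, and fitted bidirectionally versus DMSO.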

Read-out in assay [3]: Keratin 19 (KRT19), KRT19 (gene 3880)
The assay is described as follows: LTEA_HepaRG_KRT19: Life Technologies and Expression Analysis (LTEA) Assay for Keratin 19 (KRT19) using HepaRG (AID 2283512). The method in brief:
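Differentiated HepaRG cells in serum-free induction medium, exposed 48 h in duplicate to 8 half-log concentrations up to 100 uM in 0.5% DMSO. KRT19 mRNA by qRT-PCR, normalized to ACTB, GAPDH, POLR2A; bidirectional fit vs DMSO.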

Read-out in assay [4]: JUN Transcription Factor, JUN (gene 3725)
Kind of assay: LTEA_HepaRG_JUN: Life Technologies and Expression Analysis (LTEA) Assay for JUN Transcription Factor using HepaRG (AID 2283513). The method, boiled down: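 Human HepaRG liver cells receive test chemicals in 0.5% DMSO for 48 h across an eight-point range topping at 100 uM. Expression changes in JUN are scored in both directions against the DMSO vehicle.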

Read-out in assay [5]: Lipase C (LIPC), LIPC (gene 3990)
The assay is described as follows: LTEA_HepaRG_LIPC: Life Technologies and Expression Analysis (LTEA) Assay for Lipase C (LIPC) using HepaRG (AID 2283514). The method in brief: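 Differentiated human HepaRG cells in serum-free induction medium were exposed in duplicate for 48 h to eight concentrations (top 100 uM, half-log steps, 0.5% DMSO). LIPC mRNA was quantified by TaqMan qRT-PCR, normalized to ACTB, GAPDH and POLR2A, with bidirectional fitting versus DMSO.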

Read-out in assay [6]: Lipoprotein lipase (LPL), LPL (gene 4023)
The assay is described as follows: LTEA_HepaRG_LPL: Life Technologies and Expression Analysis (LTEA) Assay for Lipoprotein lipase (LPL) using HepaRG (AID 2283515). The method, boiled down: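 Differentiated human HepaRG cells in serum-free induction medium were exposed in duplicate for 48 h to eight half-log concentrations (top 100 uM) in 0.5% DMSO. LPL mRNA was quantified by TaqMan qRT-PCR, normalized to ACTB, GAPDH and POLR2A.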

Read-out in assay [7]: MicroRNA 122 (MIR122), gene 406906
The assay is described as follows: LTEA_HepaRG_MIR122: Life Technologies and Expression Analysis (LTEA) Assay for MicroRNA 122 (MIR122) using HepaRG (AID 2283516). Also: the transcript read is the microRNA miR-122. The method in brief: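 HepaRG, 48 h exposure, 8-pt half-log from 100 uM, 0.5% DMSO; TaqMan qRT-PCR; bidirectional fit vs DMSO.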

Read-out in assay [8]: matrix metalloproteinase-10 (MMP10), MMP10 (gene 4319)
Kind of assay: LTEA_HepaRG_MMP10: Life Technologies and Expression Analysis (LTEA) Assay for matrix metalloproteinase-10 (MMP10) using HepaRG (AID 2283517). The method in brief:
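HepaRG, collagen I, ~100,000 cells/well; serum-free induction medium; 48 h exposure, duplicate, 8-pt half-log to 100 uM, 0.5% DMSO. Readout: TaqMan qRT-PCR, normalized to ACTB/GAPDH/POLR2A; bidirectional fit vs DMSO.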

Read-out in assay [9]: MYC, MYC (gene 4609)
The assay is described as follows: LTEA_HepaRG_MYC: Life Technologies and Expression Analysis (LTEA) Assay for MYC using HepaRG (AID 2283518). The method, boiled down:
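Differentiated HepaRG cells exposed 48 h in serum-free induction medium to 8 concentrations (top 100 uM, half-log steps; 0.5% DMSO), duplicate. MYC mRNA measured by Fluidigm qRT-PCR, normalized to ACTB, GAPDH, POLR2A; bidirectional fit versus DMSO.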

Read-out in assay [10]: matrix metalloproteinase-3 (MMP3), MMP3 (gene 4314)
The assay is described as follows: LTEA_HepaRG_MMP3: Life Technologies and Expression Analysis (LTEA) Assay for matrix metalloproteinase-3 (MMP3) using HepaRG (AID 2283519). The method, boiled down:
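Differentiated human HepaRG cells, plated 48 h on collagen I, were exposed in duplicate for 48 h in serum-free induction medium to eight half-log concentrations up to 100 uM in 0.5% DMSO. MMP3 mRNA was quantified by TaqMan qRT-PCR, normalised to ACTB, GAPDH and POLR2A.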

Read-out in assay [11]: Paternally Expressed 10 (PEG10), PEG10 (gene 23089)
The assay is described as follows: LTEA_HepaRG_PEG10: Life Technologies and Expression Analysis (LTEA) Assay for Paternally Expressed 10 (PEG10) using HepaRG (AID 2283520). The method in brief: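 Chemicals tested on HepaRG cells for 48 h, highest concentration 100 uM. PEG10 expression assessed by qRT-PCR relative to DMSO control.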

Read-out in assay [12]: Nuclear factor NF-kappa-B p105 subunit (Homo sapiens) (UniProt P19838)
The assay is described as follows: LTEA_HepaRG_NFKB1: Life Technologies and Expression Analysis (LTEA) Assay for Nuclear Factor Kappa B Subunit 1 (NFKB1) using HepaRG (AID 2283521).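 Also: TaqMan qRT-PCR transcript normalised to ACTB GAPDH and POLR2A housekeeping genes.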 The method in brief: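 HepaRG, 48 h exposure; 8-pt half-log series from 100 uM in 0.5% DMSO; duplicates. Readout: NFKB1 mRNA by qRT-PCR (Fluidigm arrays), housekeeping-normalized. Gain/loss fit vs DMSO baseline.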

Read-out in assay [13]: Protein phosphatase 2A (PPP2R4), PTPA (gene 5524)
Kind of assay: LTEA_HepaRG_PPP2R4: Life Technologies and Expression Analysis (LTEA) Assay for Protein phosphatase 2A (PPP2R4) using HepaRG (AID 2283522). The method in brief: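 Gene-expression endpoint in HepaRG hepatic cells: 48 h treatment across eight half-log concentrations up to 100 uM in 0.5% DMSO. PPP2R4 mRNA by qRT-PCR, normalized to three endogenous control genes.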

Read-out in assay [14]: Phosphatase and tensin (PTEN), PTEN (gene 5728)
Kind of assay: LTEA_HepaRG_PTEN: Life Technologies and Expression Analysis (LTEA) Assay for Phosphatase and tensin (PTEN) using HepaRG (AID 2283523). The method in brief: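 Differentiated human HepaRG cells, plated 48 h then switched to serum-free induction medium, were exposed in duplicate for 48 h to eight half-log concentrations up to 100 uM in 0.5% DMSO. PTEN mRNA measured by TaqMan qRT-PCR, normalized to ACTB/GAPDH/POLR2A, bidirectional fit versus DMSO.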

Read-out in assay [15]: solute carrier (SLC22A1), SLC22A1 (gene 6580)
Kind of assay: LTEA_HepaRG_SLC22A1: Life Technologies and Expression Analysis (LTEA) Assay for solute carrier (SLC22A1) using HepaRG (AID 2283524). The method in brief: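 Human HepaRG cells were plated 48 h, switched to serum-free induction medium, then exposed in duplicate for 48 h to 8-point half-log series from 100 uM in 0.5% DMSO. SLC22A1 mRNA measured by qRT-PCR, normalized to ACTB/GAPDH/POLR2A, fitted bidirectionally versus DMSO.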

Read-out in assay [16]: Pyruvate Dehydrogenase Kinase 4 (PDK4), PDK4 (gene 5166)
The assay is described as follows: LTEA_HepaRG_PDK4: Life Technologies and Expression Analysis (LTEA) Assay for Pyruvate Dehydrogenase Kinase 4 (PDK4) using HepaRG (AID 2283525). The method in brief: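 Differentiated human HepaRG cells, pre-cultured 48 h, were exposed in duplicate for 48 h in serum-free induction medium to eight half-log concentrations up to 100 uM in 0.5% DMSO. PDK4 mRNA was quantified by qRT-PCR, normalized to ACTB, GAPDH and POLR2A, bidirectional fitting versus DMSO.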

Read-out in assay [17]: NAD(P)H dehydrogenase [quinone] 1 (NQO1), NQO1 (gene 1728)
Kind of assay: LTEA_HepaRG_NQO1: Life Technologies and Expression Analysis (LTEA) Assay for NAD(P)H dehydrogenase [quinone] 1 (NQO1) using HepaRG (AID 2283526). The method, boiled down:
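Human HepaRG hepatic cells received chemicals for 48 h in serum-free induction medium with 0.5% DMSO, up to 100 uM. Expression was assessed by TaqMan qRT-PCR against housekeeping controls and fitted bidirectionally against DMSO.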

Read-out in assay [18]: Nuclear factor erythroid 2-related factor 2 (Homo sapiens) (UniProt Q16236)
The assay is described as follows: LTEA_HepaRG_NFE2L2: Life Technologies and Expression Analysis (LTEA) Assay for Nuclear factor erythroid 2-related factor 2 (NFE2L2) Transcription Factor using HepaRG (AID 2283527).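 As to outcome: TaqMan qRT-PCR transcript level normalised to ACTB GAPDH and POLR2A housekeeping genes.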 The method in brief: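 Differentiated human HepaRG cells in serum-free induction medium were exposed for 48 h to eight concentrations (top 100 uM, half-log dilutions, 0.5% DMSO), in duplicate. NFE2L2 mRNA was quantified by TaqMan qRT-PCR, normalized to ACTB, GAPDH and POLR2A, with bidirectional fitting versus DMSO.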

Read-out in assay [19]: succinate dehydrogenase complex iron sulfur subunit B (SDHB), SDHB (gene 6390)
Kind of assay: LTEA_HepaRG_SDHB: Life Technologies and Expression Analysis (LTEA) Assay for succinate dehydrogenase complex iron sulfur subunit B (SDHB) using HepaRG (AID 2283528). The method, boiled down:
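Readout is SDHB transcript level by qRT-PCR, normalised to three housekeeping genes and fitted bidirectionally against 0.5% DMSO vehicle. Human HepaRG cells were treated for 48 h at up to 100 uM.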

Read-out in assay [20]: Signal transducer and activator of transcription 3 (Homo sapiens) (UniProt P40763)
Kind of assay: LTEA_HepaRG_STAT3: Life Technologies and Expression Analysis (LTEA) Assay for Signal transducer and activator of transcription (STAT3) using HepaRG (AID 2283529). The method, boiled down: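 Differentiated human HepaRG cells in serum-free induction medium were exposed in duplicate for 48 h to eight half-log concentrations up to 100 uM in 0.5% DMSO. STAT3 mRNA was quantified by TaqMan qRT-PCR, normalized to ACTB, GAPDH and POLR2A, and fitted bidirectionally against DMSO.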

Sequence of Nuclear factor erythroid 2-related factor 2 (Homo sapiens) (Q16236 whole entry, looked up): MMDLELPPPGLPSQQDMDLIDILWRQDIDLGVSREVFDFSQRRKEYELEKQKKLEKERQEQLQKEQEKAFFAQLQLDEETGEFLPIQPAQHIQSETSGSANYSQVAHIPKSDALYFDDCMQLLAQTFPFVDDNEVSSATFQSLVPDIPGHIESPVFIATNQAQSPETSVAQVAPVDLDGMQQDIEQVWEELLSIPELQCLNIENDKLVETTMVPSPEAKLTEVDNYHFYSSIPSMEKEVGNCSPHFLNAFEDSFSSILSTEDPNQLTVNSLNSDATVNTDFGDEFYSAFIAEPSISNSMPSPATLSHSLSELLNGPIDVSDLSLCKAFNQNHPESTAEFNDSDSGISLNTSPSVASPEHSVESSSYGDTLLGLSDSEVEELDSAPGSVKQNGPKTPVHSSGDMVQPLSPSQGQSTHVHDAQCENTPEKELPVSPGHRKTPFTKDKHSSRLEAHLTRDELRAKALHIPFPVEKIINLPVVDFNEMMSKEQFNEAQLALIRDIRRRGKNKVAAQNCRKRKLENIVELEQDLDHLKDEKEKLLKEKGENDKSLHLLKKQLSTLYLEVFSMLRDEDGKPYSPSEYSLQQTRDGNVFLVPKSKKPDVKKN
Sequence of Signal transducer and activator of transcription 3 (Homo sapiens) (P40763 whole entry, looked up): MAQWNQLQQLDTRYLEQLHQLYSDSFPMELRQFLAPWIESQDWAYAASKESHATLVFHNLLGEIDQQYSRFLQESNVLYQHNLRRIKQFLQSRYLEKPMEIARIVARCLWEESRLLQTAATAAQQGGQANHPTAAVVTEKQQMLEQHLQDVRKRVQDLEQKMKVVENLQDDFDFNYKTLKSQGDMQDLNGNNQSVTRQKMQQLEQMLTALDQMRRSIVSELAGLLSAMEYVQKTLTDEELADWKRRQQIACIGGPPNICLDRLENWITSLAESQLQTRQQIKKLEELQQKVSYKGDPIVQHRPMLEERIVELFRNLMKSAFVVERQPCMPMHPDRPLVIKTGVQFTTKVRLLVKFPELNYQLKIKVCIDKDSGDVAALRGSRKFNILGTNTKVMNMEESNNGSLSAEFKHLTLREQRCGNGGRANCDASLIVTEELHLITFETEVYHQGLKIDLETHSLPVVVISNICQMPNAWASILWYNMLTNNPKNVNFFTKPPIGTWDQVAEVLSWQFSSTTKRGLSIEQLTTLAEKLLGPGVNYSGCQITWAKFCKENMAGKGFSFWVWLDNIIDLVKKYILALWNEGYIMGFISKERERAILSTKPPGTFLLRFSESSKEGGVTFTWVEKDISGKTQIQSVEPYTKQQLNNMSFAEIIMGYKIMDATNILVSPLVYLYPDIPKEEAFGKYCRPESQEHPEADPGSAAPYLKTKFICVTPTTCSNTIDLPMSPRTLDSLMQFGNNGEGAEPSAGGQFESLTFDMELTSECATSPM
Sequence of Nuclear factor NF-kappa-B p105 subunit (Homo sapiens) (P19838 whole entry, looked up): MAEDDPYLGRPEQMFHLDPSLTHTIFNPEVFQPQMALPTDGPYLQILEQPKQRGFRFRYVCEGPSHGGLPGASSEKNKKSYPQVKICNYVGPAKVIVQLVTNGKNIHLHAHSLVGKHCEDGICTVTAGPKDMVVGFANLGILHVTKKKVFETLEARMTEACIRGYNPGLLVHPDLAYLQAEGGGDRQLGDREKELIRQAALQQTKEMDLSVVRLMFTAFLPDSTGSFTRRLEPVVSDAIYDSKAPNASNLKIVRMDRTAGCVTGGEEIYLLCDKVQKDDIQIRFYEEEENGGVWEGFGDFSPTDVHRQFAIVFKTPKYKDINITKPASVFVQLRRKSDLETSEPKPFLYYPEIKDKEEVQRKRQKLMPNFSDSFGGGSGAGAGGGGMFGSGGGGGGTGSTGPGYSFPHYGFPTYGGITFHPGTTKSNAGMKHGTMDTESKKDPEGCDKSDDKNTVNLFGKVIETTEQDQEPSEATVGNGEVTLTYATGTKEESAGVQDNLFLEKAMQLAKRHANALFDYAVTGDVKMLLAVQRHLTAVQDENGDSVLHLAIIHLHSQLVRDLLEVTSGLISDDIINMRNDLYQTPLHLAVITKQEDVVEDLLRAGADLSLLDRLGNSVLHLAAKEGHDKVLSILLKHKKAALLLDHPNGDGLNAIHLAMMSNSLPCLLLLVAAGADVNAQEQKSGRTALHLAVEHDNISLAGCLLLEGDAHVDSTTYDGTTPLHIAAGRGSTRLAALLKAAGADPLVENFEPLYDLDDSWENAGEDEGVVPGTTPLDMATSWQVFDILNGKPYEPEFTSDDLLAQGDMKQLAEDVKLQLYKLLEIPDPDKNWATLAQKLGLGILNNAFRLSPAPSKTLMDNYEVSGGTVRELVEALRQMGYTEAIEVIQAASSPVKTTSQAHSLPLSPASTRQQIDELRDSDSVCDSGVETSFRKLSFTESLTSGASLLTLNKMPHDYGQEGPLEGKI

Usually AC50 stands for the concentration giving half of the maximal activity seen. For `CCNP(=S)(OC)O/C(C)=C/C(=O)OC(C)C` (configuration not stated), the compound was classed as inactive in assay [1], in [2], in assay [4], in assay [5], in [7] and in assay [8]. Besides, the compound was called inactive in [9], in assay [11], in assay [12], in [13], in assay [14] and in [15]. In addition, the outcome in [16], in [17], in assay [19] and in assay [20] was inactive. For the same compound, the AC50 in assay [3] is 50 µM (active); in assay [6], 50 µM (active); in assay [10], 50 µM (active); in assay [18], 9.92 µM (active).

For `COc1cc(Cl)c(OC)cc1Cl`, the compound was classed as inactive in [1], in [2], in assay [3], in assay [4], in assay [5] and in assay [6]. Besides, the outcome in assay [7], in [8], in assay [9], in assay [10], in assay [11] and in assay [12] was inactive. Besides, the call in [13], in assay [14], in [15], in assay [16], in [17] and in [19] was inactive. In addition, in assay [20], the call was inactive.

`CS(=O)(=O)c1cc(C(F)(F)F)ccc1C(=O)c1cnoc1C1CC1`: the outcome in assay [1], in assay [2], in assay [3], in assay [4], in assay [5] and in [6] was inactive. Further, the compound was classed as inactive in assay [7], in assay [8], in assay [9], in [10], in assay [11] and in [13]. Also, the call in [14], in [15], in [16], in assay [17], in assay [18] and in assay [19] was inactive. Further, the outcome in assay [20] was inactive.

As for `CNC(=O)Oc1cccc2ccccc12`, the outcome in assay [1], in assay [2], in assay [3], in assay [4], in assay [5] and in assay [6] was inactive. In addition, the call in [7], in assay [8], in assay [9], in assay [10], in assay [11] and in assay [13] was inactive. Further, the outcome in assay [14], in assay [15], in assay [16], in assay [17], in [18] and in [19] was inactive. In assay [20], the compound was classed as inactive.
